Here are results for three molecules from PubChem BioAssay (NCATS).

SMILES strings stand for the structures. Several values for one entry are separate records, joined by “and”; a condition that tells them apart may be missing. Equal values may be shown once. Values without a mark were called inactive. Records with an inconclusive call do not appear. Activity calls are given as the source filed them. Unless noted, the call rests on the fitted dose curve; in most records, active means well fitted curve in the direction sought with a large enough effect; inconclusive means small, poorly fitted or top-dose-only effect, or another doubt; inactive means no such curve, though single readings can be large; an effect the other way counts as inactive or inconclusive.

Assay [1] concerns the target Cytochrome P450 1A2 (Homo sapiens) (UniProt P05177). Put plainly: p450-cyp1a2 (AID 410; calls by dose curve; further: potency means the concentration at half of the fitted maximal effect). Put shortly:
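Inhibition was calculated relative to 57 uM furafylline (full inhibition). The reaction used human CYP1A2 at 20nM with Luciferin-ME at its Km, 100uM, driven by an NADPH-regenerating system for 60 min at room temperature.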

The target of assay [2] is Mitogen-activated protein kinase 10 (Mus musculus) (UniProt Q61831). Briefly: JNK3 AlphaScreen Assay (AID 530; active means well fitted curve in either direction with a large enough effect, not every such curve was filed as active;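 further: kinase came from lysate of stimulated human HepG2 cells; signal reports phosphorylation of biotinylated GST-cJun 1-79 at Ser73 with 10 µM ATP; on the % scale 0 is the no-effect control and ±100 the full control effect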). A digest of the protocol: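 qHTS format: compounds tested as titrations against IL-1beta/TNF-alpha-activated HepG2 lysate JNK3 with biotin-GST-cJun substrate and 10 uM ATP at room temperature. Loss of anti-phospho-cJun AlphaScreen signal indicates inhibition.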
On the technique in general: In Alpha technology, singlet oxygen from a donor bead excites a nearby acceptor bead.

Assay [3] addresses Cytochrome P450 3A4 (Homo sapiens) (UniProt P08684). Briefly: qHTS Assay for Activators of Cytochrome P450 3A4 (AID 885). Further: nearly all actives have a fitted effect of over 65% in size. Put shortly:
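20nM CYP3A4 + 25uM Luciferin-PPXE (=KM), 200mM KPO4; cpd 10 min RT; NADPH regen, 60 min RT; stop w/ detection buffer, 20 min; luminescence. Normalized to 57 uM ketoconazole.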
For orientation: In qHTS, concentration-response curves come from the screen itself.

The target in assay [4] is 3',5'-cyclic-AMP phosphodiesterase 4B (Homo sapiens) (UniProt Q07343). Put plainly: qHTS Assay for Inhibitors of PDE-IV (AID 607; active means well fitted activation curve with a large enough effect in the main read-out, with a control signal flat, not every such curve was filed as active; further: % of control where 0% means no effect). Put shortly: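 ACTOne HEK293 cells carry a modified cAMP-gated CNG channel and express endogenous PDE4; plated 1000 cells/well, compounds up to 22.9 uM final. Membrane-potential dye fluorescence (ex 535/em 590) was read; parental cells received 10 uM forskolin + 100 uM RO 20-1724.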

Assay [5] deals with Cytochrome P450 2C9 (Homo sapiens) (UniProt P11712). Briefly: qHTS Assay for Inhibitors and Substrates of Cytochrome P450 2C9 (AID 883). Further: potency means the concentration at half of the fitted maximal effect; nearly all actives have a fitted effect of over 60% in size. A digest of the protocol:
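10nM CYP2C9 + 100uM Luciferin-H (=KM), 25mM KPO4; cpd 10 min 37C; NADPH regen, 60 min 37C; stop/detect with P450 Glo-Buffer 20 min; luminescence. Norm. to 57uM sulphaphenazole as full inhibition.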

Assay [6] is described as follows: Cell Viability - BJ (AID 421; calls by dose curve;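 further: potency means the concentration at half of the fitted maximal effect; cells exposed to compound for 40 hours at 37 °C before readout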). Conditions: BJ fibroblast viability, qHTS. A digest of the protocol: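 Luminescent ATP signal (CellTiter-Glo, 20 min at room temperature) served as the read-out of viable BJ cells after 40 hours of compound treatment. Responses were scaled between DMSO and 100 uM tamoxifen, and AC50 values were obtained by Hill modeling.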
Assay [7] is described as follows: Cell Viability - Hek293 (AID 427;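 active means compounds whose dose-response curve shows a full or clear partial loss of cell viability, called from curve shape rather than a numeric limit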;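 further: potency means the concentration at half of the fitted maximal effect; cells exposed to compound for 40 hours at 37 °C before reading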). Conditions: qHTS. Put shortly: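 Luminescent ATP read-out (CellTiter-Glo, 20 min RT) after 40 hr compound exposure at 37 °C in complete medium. Signal normalized to DMSO (basal) and 100 uM tamoxifen (100% inhibition); concentration-response fitted with the standard Hill equation to give AC50.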
A short description of assay [8]: Cell Viability - HepG2 (AID 433; calls by dose curve;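 further: potency means the concentration at half of the fitted maximal effect; potency for ATP loss meaning cytotoxicity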). Conditions: qHTS. A digest of the protocol:
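ATP luminescence (CellTiter-Glo) after 40 h compound exposure, 37 °C, HepG2, 1500 cells/well, complete medium. Normalized: DMSO = basal, 100 uM tamoxifen = 100% inhibition. AC50 via standard Hill equation.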

Assay [9] can be described thus: Cell Viability - MRC5 (AID 434; calls by dose curve;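 further: potency means the concentration at half of the fitted maximal effect; potency reflects cytotoxicity seen as loss of intracellular ATP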). The settings on record: MRC5 lung fibroblast viability, qHTS. A digest of the protocol: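 MRC5 normal human lung fibroblasts, 1500 cells/well, exposed to compound for 40 hr at 37 C. Cellular ATP was read by CellTiter-Glo luminescence; data normalized to DMSO and 100 uM tamoxifen, with AC50 from Hill fits.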
A short description of assay [10]: Cell Viability - SK-N-SH (AID 435; calls by dose curve; further: potency means the concentration at half of the fitted maximal effect). The settings on record: SK-N-SH neuroblastoma cell viability qHTS. A digest of the protocol:
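CellTiter-Glo ATP luminescence, 20 min RT read; cells pre-plated 5 hr, compound 40 hr at 37 °C, 1500 cells/well, complete medium. Normalized DMSO = 0, 100 uM tamoxifen = 100% inhibition; Hill-fit AC50.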

Assay [11] is described as follows: Cell Viability - N2a (AID 540). Further: potency means the concentration at half of the fitted maximal effect; nearly all actives have a fitted effect of over 45% in size. The settings on record: N2a mouse neuroblastoma cell viability; activity change, negative = cytotoxicity: at 92.2 µM (top of the series). A digest of the protocol:
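First, 1500 N2a cells per well incubate 5 hr at 37 °C; next, compounds are added and incubated 40 hr at 37 °C; finally CellTiter-Glo is added and luminescence read after 20 min, with AC50 derived by Hill modeling.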

Assay [12] can be described thus: Cell Viability - NIH 3T3 (AID 541). Further: potency means the concentration at half of the fitted maximal effect; nearly all actives have a fitted effect of over 25% in size. Conditions: NIH 3T3 cell viability, qHTS; activity change, negative = cytotoxicity: at 92.2 µM (top of the series). Put shortly: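 AC50 values reflect concentration-dependent loss of intracellular ATP in NIH 3T3 cells after 40 hr treatment in complete culture medium, quantified by luciferase-based luminescence.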
Assay [13] can be described thus: Cell Viability - HUV-EC-C (AID 542). Further: potency means the concentration at half of the fitted maximal effect; nearly all actives have a fitted effect of over 35% in size. Put shortly: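 Decrease in cellular ATP, quantified by luciferase luminescence, reflects toxicity in normal human vascular endothelial HUV-EC-C cells given compound for 40 hr in complete culture medium. Values are AC50s from concentration-response curves.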
Assay [14] in a line: Cell Viability - H-4-II-E (AID 543). Further: potency means the concentration at half of the fitted maximal effect; nearly all actives have a fitted effect of over 35% in size. Put shortly: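 Here, cytotoxicity is measured in the rat hepatoma line H-4-II-E as loss of intracellular ATP after 40 hr compound treatment, detected by luciferase luminescence.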
Assay [15] in a line: Cell Viability - SH-SY5Y (AID 544). Further: potency means the concentration at half of the fitted maximal effect; nearly all actives have a fitted effect of over 55% in size. Conditions: SH-SY5Y neuroblastoma cell viability; viability change, negative = cytotoxic: at 92.2 µM (top of the series). A digest of the protocol: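 Cytotoxicity is scored as a concentration-dependent fall in intracellular ATP in human SH-SY5Y cells treated 40 hr in complete culture medium. Potency is expressed as AC50 from a Hill equation fit.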

Assay [16] is described as follows: Cell Viability - Renal Proximal Tubule (AID 545). Further: potency means the concentration at half of the fitted maximal effect; nearly all actives have a fitted effect of over 40% in size. Conditions: renal proximal tubule cells viability, primary cells of rat origin; activity change, negative = cytotoxicity: at 91.7 µM (top of the series). Put shortly: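 Rat kidney proximal tubule cells, freshly isolated; 1000 cells/well, 5 hr settle, compound 40 hr 37 °C. CellTiter-Glo 20 min RT, luminescence read. AC50 by standard Hill fit.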

Assay [17] in a line: Cell Viability - Mesenchymal (AID 546).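 Further: cells exposed to compound for 40 hours before reading.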 The settings on record: mesenchymal cells viability, qHTS; activity change, negative = cytotoxicity: at 91.7 µM (top of the series). Put shortly:
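Human kidney mesenchymal cells from normal renal glomeruli, 1000 cells/well, rested 5 hr at 37 °C, then treated 40 hr at 37 °C in complete medium. Cellular ATP read by CellTiter-Glo luminescence; AC50 from Hill-equation fits.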

Assay [18] can be described thus: Cellular Toxicity (caspase-3) HepG2 (AID 654).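 Further: cells exposed to compound for 16 hours before reading; 0% = DMSO alone and 100% = caspase signal from 100 µM tamoxifen.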 A digest of the protocol: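 qHTS, HepG2, 1500 cells/well, complete medium; cpd 16 h 37 °C; Caspase-Glo 3/7, 20 min RT; lum. Norm: DMSO vs 100 uM tamoxifen; AC50 Hill fit.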
A short description of assay [19]: Cellular Toxicity (caspase-3) Jurkat (AID 655).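 Further: cells exposed to compound for 16 h at 37 °C before reading.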 Conditions: Jurkat caspase-3 activation, luminescence; caspase-3 activation: at 92.2 µM (top of the series), DMSO = 0%, tamoxifen = 100%. A digest of the protocol:
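Luminescent caspase-3/7 readout (aminoluciferin substrate cleavage) in human T-cell leukemia Jurkat cells after 16 hr compound exposure. Concentration-response normalized to DMSO and 100 uM tamoxifen; AC50 by standard Hill equation.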

A short description of assay [20]: Cellular Toxicity (caspase-3) SK-N-SH (AID 661).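 Further: cells exposed to compound for 16 hours; 0% = DMSO basal and 100% = 10 µM staurosporine.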 Conditions: SK-N-SH caspase-3 activation, qHTS; caspase-3 activation: at 91.7 µM (top of the series), DMSO as zero, staurosporine as full. A digest of the protocol: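 Caspase 3/7 activation is measured as a luminescence increase from aminoluciferin released by substrate cleavage in SK-N-SH cells after 16 hr compound treatment; values are AC50 from concentration-response curves.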

Assay [21] in a line: Cellular Toxicity (caspase-3) NIH 3T3 (AID 666).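 Further: 0% = DMSO basal and 100% = 100 µM tamoxifen stimulation.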 Put shortly:
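Concentration-response qHTS in NIH 3T3 mouse fibroblasts scores caspase-3/7 activation as rising luminescence after 16 hr compound exposure. Signals are scaled between DMSO-only and 100 uM tamoxifen.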

The nature of assay [22]: Cellular Toxicity (caspase-3) Renal Proximal Tubule (AID 667).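 Further: cells exposed to compound for 16 hours at 37 °C before detection; 0% = DMSO basal and 100% = 10 µM staurosporine.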 Put shortly:
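Luminescent caspase 3/7 signal from peptide-aminoluciferin cleavage measures apoptosis in freshly isolated rat kidney proximal tubule cells after 16 h compound exposure. Concentration-response data are normalized to DMSO and 10 uM staurosporine, and AC50 values come from Hill equation fits.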

Assay [23] addresses Glucocorticoid receptor (Homo sapiens) (UniProt P04150). Briefly: qHTS assay for small molecule agonists of glucocorticoid receptor signaling (AID 588532; active means well fitted curve in the direction sought with a large enough effect in the signal ratio, with a control signal flat; the % refers to the signal ratio;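 further: 100% = dexamethasone at 0.1 µM and 0% = DMSO only wells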). The settings on record: HeLa MMTV-bla, beta-lactamase ratio, agonist, 18 h; hits give high values; percent of dexamethasone control, DMSO zero. Put shortly: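 Cells were plated and rested 3-5 h at 37 C, compounds were added in titration and incubated 18 h, then CCF4 substrate was loaded for 2 h at RT before reading blue/green fluorescence. EC50 came from Hill-equation fitting.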

In assay [24] the target is Thyroid hormone receptor beta (Homo sapiens) (UniProt P10828). Briefly: qHTS assay for small molecule agonists of thyroid hormone receptor beta signaling (AID 588545; calls by dose curve;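 further: 0% = DMSO only and 100% = 10 nM T3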). A digest of the protocol:
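Efficacy and EC50 values derive from Hill fits of qHTS titration data, normalized to 10 nM T3 and DMSO-only wells. HEK 293 reporter cells were stimulated for 18 hrs at 37 C, with beta-lactamase activity measured by CCF4 fluorescence.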

The target in assay [25] is Voltage-gated inwardly rectifying potassium channel KCNH2 (Homo sapiens) (UniProt Q12809). Put plainly: qHTS Assay for Small Molecule Inhibitors of the Human hERG Channel Activity (AID 588834).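 Further: top concentration of the series differs between compounds; on the % scale 0 is the no-effect control and ±100 the full control effect; lower thallium flux fluorescence means stronger hERG block; nearly all actives have a fitted effect of over 50% in size.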 A digest of the protocol:
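Concentration-response qHTS measuring drop in thallium-sensitive dye signal. U2OS cells carrying BacMam hERG; compound exposure ~10 min, then stimulation buffer and 2 min read at 1 sec intervals.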

Assay [26] addresses Tumor necrosis factor (Homo sapiens) (UniProt P01375). Put plainly: qHTS assay to identify small molecules that stimulate Tumor Necrosis Factor-alpha (TNF-alpha) secretion (AID 651757; active means well fitted curve in the direction sought with a large enough effect in the signal ratio; the % refers to the signal ratio; further: 0% is about no effect). A digest of the protocol: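 Secreted TNF-alpha from compound-treated THP-1 cells (17 hrs, 37 C) was quantified with a homogeneous time-resolved fluorescence antibody assay.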
The nature of assay [27]: qHTS assay for environmental chemicals that activate the Aryl hydrocarbon Receptor (AhR) signaling pathway (AID 651777). Further: % of control where 0% means no effect; nearly all actives have a fitted effect of over 15% in size. The settings on record: 1A2-DRE human hepatoma cells, luciferase, 24 h; activation: hits give high values. Put shortly:
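Luminescence read-out: One-Glo added for 30 min at RT after 24 hr compound treatment (37 C, 5% CO2) of human hepatoma cells expressing a DRE/CYP1A2 promoter–luciferase reporter; increased signal indicates AhR activation.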

Assay [28] concerns the target Peroxisome proliferator-activated receptor alpha (Homo sapiens) (UniProt Q07869). Briefly: qHTS assay for small molecule agonists of the peroxisome proliferator-activated receptor alpha (PPARalpha) signaling pathway (AID 651778). Further: % of control where 0% means no effect. The settings on record: PathHunter PPARalpha complementation, chemiluminescence, 6 h; max response: hits give high values. A digest of the protocol: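 Enzyme-fragment complementation assay in which ligand-bound PPARalpha translocates and forms an active enzyme that generates chemiluminescence. Cells were plated overnight, exposed to compound for 6 hr at 37 C, and then given detection reagent for 60 min at room temperature.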

A short description of assay [29]: qHTS assay for cell viability of HEK293 cells (AID 743288). Further: potency means the concentration at half of the fitted maximal effect; nearly all actives have a fitted effect of over 50% in size. Conditions: ATP luminescence (CellTiter-Glo), 18 h; max response: hits give low values. Put shortly: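 Environmental chemicals tested in qHTS format against parental HEK293 cells; 18 h treatment, 37 C; read-out ATP luminescence (CellTiter-Glo), 30 min RT development.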
Assay [30] deals with Nuclear receptor subfamily 1 group I member 2 (Rattus norvegicus) (UniProt Q9R1A7). Put plainly: qHTS assay for small molecule activators of the rat pregnane X receptor (rPXR) signaling pathway (AID 651751; call rule not given here; further: 0% is about no effect). The settings on record: rPXR reporter cells, luciferase (One-Glo), 24 h.

Glucocorticoid receptor (Homo sapiens), sequence (P04150 whole entry, looked up): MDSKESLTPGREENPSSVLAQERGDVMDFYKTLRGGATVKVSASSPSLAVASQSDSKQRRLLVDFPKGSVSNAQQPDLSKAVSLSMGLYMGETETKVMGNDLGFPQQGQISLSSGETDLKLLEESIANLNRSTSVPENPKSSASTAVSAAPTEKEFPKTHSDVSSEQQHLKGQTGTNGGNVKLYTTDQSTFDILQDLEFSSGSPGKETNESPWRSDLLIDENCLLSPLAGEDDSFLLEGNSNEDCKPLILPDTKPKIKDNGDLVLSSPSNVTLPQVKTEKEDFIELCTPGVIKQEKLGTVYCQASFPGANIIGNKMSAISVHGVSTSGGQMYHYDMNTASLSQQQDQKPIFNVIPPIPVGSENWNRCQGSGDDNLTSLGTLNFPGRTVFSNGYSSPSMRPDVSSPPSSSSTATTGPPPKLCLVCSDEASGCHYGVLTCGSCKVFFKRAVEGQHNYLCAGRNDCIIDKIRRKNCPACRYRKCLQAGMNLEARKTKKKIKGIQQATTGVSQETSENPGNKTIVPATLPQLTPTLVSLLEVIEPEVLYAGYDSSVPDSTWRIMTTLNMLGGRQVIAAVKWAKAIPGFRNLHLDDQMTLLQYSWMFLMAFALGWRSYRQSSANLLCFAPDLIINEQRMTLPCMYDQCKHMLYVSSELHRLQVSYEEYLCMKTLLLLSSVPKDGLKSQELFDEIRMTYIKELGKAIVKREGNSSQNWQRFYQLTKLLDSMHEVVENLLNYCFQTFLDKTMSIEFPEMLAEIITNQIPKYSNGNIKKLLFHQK
Cytochrome P450 3A4 (Homo sapiens), sequence (P08684 whole entry, looked up): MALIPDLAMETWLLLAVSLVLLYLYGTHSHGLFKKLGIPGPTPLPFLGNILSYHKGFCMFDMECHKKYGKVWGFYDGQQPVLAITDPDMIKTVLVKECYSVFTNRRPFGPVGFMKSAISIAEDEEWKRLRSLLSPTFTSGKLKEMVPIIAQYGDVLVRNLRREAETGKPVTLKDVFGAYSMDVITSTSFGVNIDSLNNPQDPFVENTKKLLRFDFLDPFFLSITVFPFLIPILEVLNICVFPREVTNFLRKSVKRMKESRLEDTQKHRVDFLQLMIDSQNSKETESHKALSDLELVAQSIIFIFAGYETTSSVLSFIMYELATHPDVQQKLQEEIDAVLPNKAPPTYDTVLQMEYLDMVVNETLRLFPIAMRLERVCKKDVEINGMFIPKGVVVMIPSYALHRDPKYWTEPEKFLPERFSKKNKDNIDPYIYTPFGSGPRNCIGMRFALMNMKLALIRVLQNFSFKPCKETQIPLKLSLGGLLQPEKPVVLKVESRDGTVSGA
Peroxisome proliferator-activated receptor alpha (Homo sapiens), sequence (Q07869 whole entry, looked up, the tested form may be a part): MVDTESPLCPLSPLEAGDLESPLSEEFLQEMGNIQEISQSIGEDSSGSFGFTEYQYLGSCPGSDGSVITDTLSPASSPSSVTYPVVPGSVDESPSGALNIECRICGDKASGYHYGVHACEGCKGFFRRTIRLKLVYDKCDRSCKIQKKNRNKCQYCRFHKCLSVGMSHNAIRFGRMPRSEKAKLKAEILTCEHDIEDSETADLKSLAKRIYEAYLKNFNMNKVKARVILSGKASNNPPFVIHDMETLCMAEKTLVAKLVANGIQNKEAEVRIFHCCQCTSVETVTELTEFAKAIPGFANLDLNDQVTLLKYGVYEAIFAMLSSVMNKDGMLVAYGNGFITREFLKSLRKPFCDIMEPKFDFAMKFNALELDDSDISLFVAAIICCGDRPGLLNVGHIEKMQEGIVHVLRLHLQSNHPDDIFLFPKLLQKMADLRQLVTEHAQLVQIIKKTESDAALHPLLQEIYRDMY
Cytochrome P450 1A2 (Homo sapiens), sequence (P05177 whole entry, looked up): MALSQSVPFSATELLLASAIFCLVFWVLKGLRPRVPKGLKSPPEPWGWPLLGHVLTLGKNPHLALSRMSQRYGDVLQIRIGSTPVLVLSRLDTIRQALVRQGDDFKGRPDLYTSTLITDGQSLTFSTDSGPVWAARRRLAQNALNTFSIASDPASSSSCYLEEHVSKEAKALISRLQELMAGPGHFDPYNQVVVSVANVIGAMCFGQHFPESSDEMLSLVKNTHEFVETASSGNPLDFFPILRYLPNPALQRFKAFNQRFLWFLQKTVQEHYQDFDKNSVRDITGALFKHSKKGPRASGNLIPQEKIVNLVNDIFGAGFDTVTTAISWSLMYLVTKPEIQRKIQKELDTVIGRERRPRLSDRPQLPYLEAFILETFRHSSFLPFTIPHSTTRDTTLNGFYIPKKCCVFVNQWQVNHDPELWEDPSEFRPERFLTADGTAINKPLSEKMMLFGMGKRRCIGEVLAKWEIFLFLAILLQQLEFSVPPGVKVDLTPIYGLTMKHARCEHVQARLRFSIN
Thyroid hormone receptor beta (Homo sapiens), sequence (P10828 whole entry, looked up): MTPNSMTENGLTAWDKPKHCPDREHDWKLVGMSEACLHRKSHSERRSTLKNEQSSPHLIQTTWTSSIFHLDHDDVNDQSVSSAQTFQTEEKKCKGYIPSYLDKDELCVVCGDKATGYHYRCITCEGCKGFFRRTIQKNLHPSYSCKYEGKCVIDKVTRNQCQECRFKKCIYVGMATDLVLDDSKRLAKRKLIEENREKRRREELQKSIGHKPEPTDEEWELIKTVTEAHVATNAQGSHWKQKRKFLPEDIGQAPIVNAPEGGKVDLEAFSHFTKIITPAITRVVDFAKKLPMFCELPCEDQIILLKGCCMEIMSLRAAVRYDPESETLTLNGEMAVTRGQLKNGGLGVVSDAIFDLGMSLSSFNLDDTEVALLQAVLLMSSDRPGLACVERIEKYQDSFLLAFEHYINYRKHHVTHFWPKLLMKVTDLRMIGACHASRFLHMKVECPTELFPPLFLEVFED
Cytochrome P450 2C9 (Homo sapiens), sequence (P11712 whole entry, looked up): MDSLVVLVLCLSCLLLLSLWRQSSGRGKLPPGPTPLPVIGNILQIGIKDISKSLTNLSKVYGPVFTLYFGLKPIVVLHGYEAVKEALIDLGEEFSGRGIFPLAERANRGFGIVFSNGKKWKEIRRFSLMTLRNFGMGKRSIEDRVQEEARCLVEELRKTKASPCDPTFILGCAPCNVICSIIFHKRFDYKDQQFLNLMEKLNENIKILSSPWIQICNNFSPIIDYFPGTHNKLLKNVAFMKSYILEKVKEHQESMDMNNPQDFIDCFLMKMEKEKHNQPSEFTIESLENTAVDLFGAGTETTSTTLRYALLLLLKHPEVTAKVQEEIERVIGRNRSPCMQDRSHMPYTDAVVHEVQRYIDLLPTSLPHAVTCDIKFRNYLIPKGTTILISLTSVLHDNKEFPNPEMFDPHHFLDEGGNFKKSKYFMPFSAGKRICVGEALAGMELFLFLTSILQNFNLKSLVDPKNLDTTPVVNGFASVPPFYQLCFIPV
Voltage-gated inwardly rectifying potassium channel KCNH2 (Homo sapiens), sequence (Q12809 whole entry, looked up): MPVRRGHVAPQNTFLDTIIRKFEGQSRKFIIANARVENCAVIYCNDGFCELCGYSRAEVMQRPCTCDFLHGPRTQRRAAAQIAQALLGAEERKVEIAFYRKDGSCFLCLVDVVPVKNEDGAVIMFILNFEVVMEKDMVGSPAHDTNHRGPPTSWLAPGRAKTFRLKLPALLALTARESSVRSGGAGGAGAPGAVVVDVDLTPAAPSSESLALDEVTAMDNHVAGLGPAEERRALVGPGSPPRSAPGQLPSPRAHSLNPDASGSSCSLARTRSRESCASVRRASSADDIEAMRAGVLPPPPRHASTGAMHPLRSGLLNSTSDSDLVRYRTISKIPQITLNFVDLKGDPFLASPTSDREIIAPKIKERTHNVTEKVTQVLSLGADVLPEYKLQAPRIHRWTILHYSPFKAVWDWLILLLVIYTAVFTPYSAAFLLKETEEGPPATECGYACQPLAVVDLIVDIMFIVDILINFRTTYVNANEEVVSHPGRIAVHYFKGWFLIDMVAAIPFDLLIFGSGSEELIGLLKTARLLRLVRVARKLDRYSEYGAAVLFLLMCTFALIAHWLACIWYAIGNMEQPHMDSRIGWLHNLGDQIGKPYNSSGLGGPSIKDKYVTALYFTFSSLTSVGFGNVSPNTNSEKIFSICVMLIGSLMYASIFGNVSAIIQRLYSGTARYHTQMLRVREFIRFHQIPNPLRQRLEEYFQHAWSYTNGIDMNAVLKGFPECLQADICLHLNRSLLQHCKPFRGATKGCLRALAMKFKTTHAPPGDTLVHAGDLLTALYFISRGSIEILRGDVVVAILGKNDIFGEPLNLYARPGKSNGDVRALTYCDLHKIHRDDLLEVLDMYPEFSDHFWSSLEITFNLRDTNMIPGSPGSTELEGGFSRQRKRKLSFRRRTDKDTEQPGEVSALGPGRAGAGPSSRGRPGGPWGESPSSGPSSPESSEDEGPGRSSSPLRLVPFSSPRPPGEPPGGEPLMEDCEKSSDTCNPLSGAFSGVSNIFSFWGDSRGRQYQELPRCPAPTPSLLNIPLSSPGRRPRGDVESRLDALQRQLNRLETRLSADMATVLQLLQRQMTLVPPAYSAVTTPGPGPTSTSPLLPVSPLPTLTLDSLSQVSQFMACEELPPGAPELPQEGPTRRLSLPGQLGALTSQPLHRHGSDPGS
Tumor necrosis factor (Homo sapiens), sequence (P01375 whole entry, looked up): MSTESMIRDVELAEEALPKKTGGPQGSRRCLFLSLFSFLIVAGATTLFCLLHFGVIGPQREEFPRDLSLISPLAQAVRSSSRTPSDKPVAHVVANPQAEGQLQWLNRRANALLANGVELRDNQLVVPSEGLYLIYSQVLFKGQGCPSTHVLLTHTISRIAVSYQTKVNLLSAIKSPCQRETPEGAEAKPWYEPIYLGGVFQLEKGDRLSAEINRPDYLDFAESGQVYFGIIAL

In the case of `CC(C)(C)C(=O)NC(c1ccc(Cl)cc1)[C@]1(C)C[C@H]1C1CCCCC1` (stereo partly drawn), the Potency result in [1], in assay [2] and in assay [3] was “inactive” in each case.
Regarding `CCC/C=C(\CCC)C(NC(=O)OCC(C)C)c1ccc(C(=O)OC)cc1` (stereo not drawn), the Potency in assay [1] is 15.8 µM (active); in [5], 3.98 µM (active). In addition, the Potency entry in assay [4] and in assay [3] was “inactive” each time.
With `C=CC(=O)OCC(CO)(COC(=O)C=C)COC(=O)C=C`, the Potency in assay [6] was above 92 µM; in assay [7] it was 8.68 µM (active); in assay [8], above 92 µM; in assay [9], 17.8 µM (active); in [10] it was 2.02 µM (active); in assay [11], 15.8 µM (active). Moreover, the Potency in assay [12] is 2 µM (active); in assay [13], 50.1 µM (active); in assay [14], 2.51 µM (active); in assay [15], 1.58 µM (active); in assay [16] it was 3.16 µM (active); in assay [29], 5.01 µM (active) and 22.4 µM (active). Further, the Potency result in [2], in assay [18], in assay [21] and in assay [25] was “inactive” throughout. The activity change, negative = cytotoxicity in assay [17] is -91.9% (active). In addition, the caspase-3 activation is -6.15% (active) in [19] and -3.53% (active) in [20]. For the same molecule, the call in assay [22], in [24] and in [26] was inactive. The activation was -3.48% and -11.6% in assay [23]; 2.52% and -1.81% in assay [27]. The max response in [28] was 1.55% and 0.0188%; in [30], -14.2%.
